The values below come from PubChem BioAssay (EPA / NIEHS).

Test [1] can be described thus: ATG_E_Box_CIS: Attagene CIS-FACTORIAL HepG2 Assay for human Enhancer Box (E-box) (AID 2282936). Conditions: HepG2 E-box cis-reporter transcription, actives raise or lower the signal. The method, boiled down:
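DMSO served as negative control and baseline for bidirectional fitting. Human hepatoma HepG2 cells, transiently transfected with cis-reporter constructs, were dosed 24 h; reporter mRNA read by RT-PCR and capillary electrophoresis.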

Test [2] is described as follows: ATG_M_61_CIS: Attagene CIS-FACTORIAL HepG2 Assay for M61 Transcription Factor (Internal Marker) (AID 2282937). The settings on record: HepG2 Attagene CIS-FACTORIAL M61 internal marker reporter; actives raise or lower the signal. An outline of the steps: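 HepG2 cells transiently transfected with multiplexed cis-promoter reporter units reporting endogenous transcription factor activity, measured 24 h after dosing. Reporter mRNA quantified by RT-PCR and capillary electrophoresis; bidirectional fit against DMSO baseline.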

Test [3] can be described thus: ATG_EGR_CIS: Attagene CIS-FACTORIAL HepG2 Assay for human Early Growth Response 1 (EGR1) (AID 2282938). The settings on record: HepG2 Attagene CIS-FACTORIAL EGR reporter mRNA; actives raise or lower the signal. An outline of the steps:
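HepG2 cells transiently transfected with cis-element-driven multiplexed reporter units, dosed for 24 h. EGR1-element reporter mRNA quantified by RT-PCR, 6-FAM labelling, HpaI digestion and capillary electrophoresis; bidirectional fit versus DMSO.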

A short description of test [4]: ATG_M_19_CIS: Attagene CIS-FACTORIAL HepG2 Assay for M19 Transcription Factor (Internal Marker) (AID 2282939). Conditions: HepG2 Attagene CIS-FACTORIAL M19 internal marker reporter; actives raise or lower the signal. An outline of the steps: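 Chemical-treated HepG2 (24 h) with MRTU constructs; reporter transcripts detected by fluorescent RT-PCR fragment analysis on capillary electrophoresis. Internal background marker, DMSO as baseline.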

Test [5] can be described thus: ATG_ERE_CIS: Attagene CIS-FACTORIAL HepG2 Assay for Estrogen Response Element (ERE) (AID 2282940). The settings on record: HepG2 ERE cis-reporter, Attagene RNA transcript; actives raise or lower the signal. An outline of the steps:
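Human liver cells (HepG2) bearing transiently transfected, promoter-regulated reporter units were exposed 24 h. Reporter mRNA induction was detected by capillary electrophoresis of labelled RT-PCR products and fitted bidirectionally to DMSO.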

Test [6] is described as follows: ATG_Ets_CIS: Attagene CIS-FACTORIAL HepG2 Assay for human Erythroblast Transformation Specific (ETS) (AID 2282941). The settings on record: HepG2 ETS cis-reporter transcription, actives raise or lower the signal. An outline of the steps: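 Human HepG2 hepatoma cells were transiently transfected with promoter-driven reporter constructs and treated for 24 hours. Reporter transcripts were quantified by RT-PCR with fluorescent primer extension; bidirectional curve fitting used DMSO as reference.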

Test [7] addresses Hepatocyte nuclear factor 3-beta (Homo sapiens) (UniProt Q9Y261). The experiment in a line: ATG_FoxA2_CIS: Attagene CIS-FACTORIAL HepG2 Assay for human Forkhead box A2 (FOXA2) (AID 2282942). The settings on record: HepG2 cis-reporter transcription factor activity, 24 h; actives raise or lower the signal. The method, boiled down:
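HepG2 transiently transfected with a multiplexed cis-promoter reporter library read endogenous FOXA2 activity. After 24 h compound exposure, reporter mRNA was quantified by RT-PCR, HpaI digestion and capillary electrophoresis. Bidirectional fit against DMSO.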

A short description of test [8]: ATG_FoxO_CIS: Attagene CIS-FACTORIAL HepG2 Assay for human Forkhead box O (FoxO) (AID 2282943). The settings on record: HepG2 Attagene cis-reporter, FoxO element, mRNA; actives raise or lower the signal. An outline of the steps: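 Endogenous transcription factor activity read from multiplexed cis-promoter reporter transcripts in transiently transfected HepG2, 24 h after dosing. Reporter RNA measured via RT-PCR plus capillary electrophoresis of FAM-labeled products; gain or loss relative to DMSO.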

Test [9] can be described thus: ATG_GLI_CIS: Attagene CIS-FACTORIAL HepG2 Assay for human Zinc Finger Protein GLI1 (AID 2282945). The settings on record: HepG2, Attagene cis-factorial reporter mRNA, GLI element; actives raise or lower the signal. The method, boiled down: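 Bidirectional curve fits relative to DMSO, using reporter mRNA levels from RT-PCR plus capillary electrophoresis. Cells were HepG2 transiently carrying cis-regulated reporter constructs, harvested 24 h after dosing.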

A short description of test [10]: ATG_GRE_CIS: Attagene CIS-FACTORIAL HepG2 Assay for human Glucocorticoid Response Elements (GRE) (AID 2282947). Conditions: HepG2 GRE cis-reporter, Attagene multiplex mRNA; actives raise or lower the signal. An outline of the steps:
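Assay uses human hepatoma HepG2 cells transfected with cis-promoter reporter units, exposed 24 h. mRNA from reporters detected by RT-PCR plus capillary electrophoresis; DMSO serves as negative control and baseline.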

The nature of test [11]: ATG_ISRE_CIS: Attagene CIS-FACTORIAL HepG2 Assay for human Interferon Regulatory Factor 1 (IRF1) binding to an Interferon-Stimulated Response Element (ISRE) (AID 2282948). Conditions: HepG2 ISRE cis-reporter (Attagene), mRNA transcription readout; actives raise or lower the signal. An outline of the steps: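 Cell-based cis-reporter assay; HepG2; 24 h exposure; reporter mRNA by RT-PCR plus capillary electrophoresis fluorescence; activity in either direction scored relative to DMSO.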

A short description of test [12]: ATG_M_32_CIS: Attagene CIS-FACTORIAL HepG2 Assay for M32 Transcription Factor (Internal Marker) (AID 2282949).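 Note: background control marker of the multiplexed CIS panel rather than a real target.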 The settings on record: HepG2 Attagene cis-factorial M32 reporter, mRNA; actives raise or lower the signal. The method, boiled down: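 Following 24 h chemical exposure of HepG2 cells transiently expressing cis-promoter reporter constructs, reporter transcript levels were determined by RT-PCR with fluorescent labelling and capillary electrophoresis, then fitted bidirectionally against DMSO.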

The nature of test [13]: ATG_M_06_CIS: Attagene CIS-FACTORIAL HepG2 Assay for M06 Transcription Factor (Internal Marker) (AID 2282950). Conditions: HepG2 Attagene CIS-FACTORIAL M06 internal marker reporter; actives raise or lower the signal. The method, boiled down:
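Cells (HepG2, transiently carrying cis-driven reporter units) receive chemical for 24 h before RNA isolation. Reporter cDNA is PCR-amplified, FAM-labelled by primer extension, HpaI-digested and sized on a capillary analyser.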

The target of test [14] is Hypoxia-inducible factor 1-alpha (Homo sapiens) (UniProt Q16665). The experiment in a line: ATG_HIF1a_CIS: Attagene CIS-FACTORIAL HepG2 Assay for human Hypoxia Inducible Factor 1 (HIF1A) (AID 2282951). The settings on record: HepG2 Attagene cis-factorial HIF1a reporter transcription; actives raise or lower the signal. The method, boiled down: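 HepG2 cells transiently transfected with multiple cis-regulated reporter transcription units measure endogenous transcription factor activity. After 24 h exposure, reporter mRNA is quantified by RT-PCR with 6-FAM labelling, HpaI digestion and capillary electrophoresis. Bidirectional fitting against DMSO.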

Test [15] concerns the target Hepatocyte nuclear factor 6 (Homo sapiens) (UniProt Q9UBC0). The experiment in a line: ATG_HNF6_CIS: Attagene CIS-FACTORIAL HepG2 Assay for human Hepatocyte Nuclear Factor 6 (HNF6) (AID 2282952). The settings on record: HepG2 Attagene cis-factorial HNF6 reporter transcription; actives raise or lower the signal. The method, boiled down:
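HepG2 cells transiently transfected with cis-element-driven multiplexed reporter units measuring endogenous transcription factor activity. After 24 h exposure, reporter mRNA quantified by RT-PCR, FAM-labelled fragments and capillary electrophoresis; bidirectional fitting versus DMSO.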

The nature of test [16]: ATG_MRE_CIS: Attagene CIS-FACTORIAL HepG2 Assay for human Metal Responsive Element (MRE) (AID 2282954). Conditions: HepG2 MRE cis-reporter transcription, Attagene multiplex; actives raise or lower the signal. The method, boiled down: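 After a 24 h chemical exposure, transiently transfected HepG2 cells yield RNA whose reporter sequences are amplified, FAM-labelled and sized by capillary electrophoresis. Curves are fitted bidirectionally relative to DMSO.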

A short description of test [17]: ATG_PBREM_CIS: Attagene CIS-FACTORIAL HepG2 Assay for human Phenobarbital-responsive Enhancer Module (PBREM) (AID 2282955). Conditions: HepG2 PBREM cis-reporter, Attagene multiplexed transcription; actives raise or lower the signal. The method, boiled down: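 HepG2 cells transiently transfected with multiple cis-regulated reporter units measure endogenous transcription factor activity; 24 h compound exposure. Reporter mRNA quantified by RT-PCR, fluorescent labelling, HpaI digestion and capillary electrophoresis; bidirectional fit versus DMSO.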

The target in test [18] is Bile acid receptor (Homo sapiens) (UniProt Q96RI1). Nature of the test: ATG_IR1_CIS: Attagene CIS-FACTORIAL HepG2 Assay for human Nuclear Receptor Subfamily 1 Group H Member 4 (NR1H4), IR1 submotif (AID 2282946). Conditions: IR1 reporter transcription, actives raise or lower the signal. An outline of the steps:
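Cells (human HepG2) carry transiently transfected cis-promoter reporter transcription units. Compounds are incubated 24 h, total RNA is reverse-transcribed and amplified, and labelled fragments are resolved by capillary electrophoresis. Curves use DMSO as baseline.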

The target of test [19] is Heat shock factor protein 1 (Homo sapiens) (UniProt Q00613). The experiment in a line: ATG_HSE_CIS: Attagene CIS-FACTORIAL HepG2 Assay for human Heat Shock Transcription Factor 1 (HSE) (AID 2282953). Conditions: HepG2 HSE cis-reporter, Attagene RNA transcription; actives raise or lower the signal. An outline of the steps: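 Liver-derived HepG2 cells carry transiently introduced multiple reporter units governed by cis promoters. Reporter RNA measured 24 h post-dose through reverse transcription, PCR amplification, fluorescent labelling and capillary electrophoresis, normalised to DMSO.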

Test [20] can be described thus: ATG_GATA_CIS: Attagene CIS-FACTORIAL HepG2 Assay for human GATA Binding Protein (AID 2282944). Conditions: HepG2 GATA cis-element reporter, Attagene multiplex mRNA; actives raise or lower the signal. An outline of the steps: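 Transfected cis-reporter HepG2 cells were treated with chemicals for 24 hours. Total RNA was then converted to cDNA, amplified with reporter-specific primers and analysed by fluorescent capillary electrophoresis, using DMSO-treated wells as baseline.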

Structures are written as SMILES. The source made the active and inactive calls. Rule for the calls: active = hit-call score of the fitted dose curve at least 0.9, where 1 is the maximum; inactive = score below 0.9.

Hypoxia-inducible factor 1-alpha (Homo sapiens), sequence (Q16665 whole entry, looked up): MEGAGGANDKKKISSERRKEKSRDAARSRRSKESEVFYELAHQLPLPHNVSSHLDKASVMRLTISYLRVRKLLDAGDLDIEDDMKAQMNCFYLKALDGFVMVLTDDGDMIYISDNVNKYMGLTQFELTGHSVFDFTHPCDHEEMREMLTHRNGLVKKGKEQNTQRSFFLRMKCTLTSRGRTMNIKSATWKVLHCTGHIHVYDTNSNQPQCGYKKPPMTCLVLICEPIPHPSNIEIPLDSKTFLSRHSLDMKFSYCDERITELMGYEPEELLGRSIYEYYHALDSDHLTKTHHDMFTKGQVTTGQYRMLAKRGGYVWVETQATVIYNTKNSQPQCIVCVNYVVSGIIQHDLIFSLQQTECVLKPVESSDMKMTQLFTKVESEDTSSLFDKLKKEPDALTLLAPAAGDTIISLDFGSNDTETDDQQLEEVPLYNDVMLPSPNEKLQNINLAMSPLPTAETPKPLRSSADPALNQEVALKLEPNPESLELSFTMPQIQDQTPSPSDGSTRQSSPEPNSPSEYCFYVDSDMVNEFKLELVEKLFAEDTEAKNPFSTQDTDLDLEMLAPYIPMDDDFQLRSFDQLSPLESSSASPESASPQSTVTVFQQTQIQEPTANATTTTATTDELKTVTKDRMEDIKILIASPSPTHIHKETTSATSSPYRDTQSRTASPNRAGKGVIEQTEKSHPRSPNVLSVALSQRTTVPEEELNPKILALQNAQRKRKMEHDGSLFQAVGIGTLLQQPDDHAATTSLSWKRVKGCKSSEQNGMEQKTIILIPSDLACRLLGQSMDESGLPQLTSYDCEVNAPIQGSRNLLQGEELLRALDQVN
Hepatocyte nuclear factor 3-beta (Homo sapiens), sequence (Q9Y261 whole entry, looked up): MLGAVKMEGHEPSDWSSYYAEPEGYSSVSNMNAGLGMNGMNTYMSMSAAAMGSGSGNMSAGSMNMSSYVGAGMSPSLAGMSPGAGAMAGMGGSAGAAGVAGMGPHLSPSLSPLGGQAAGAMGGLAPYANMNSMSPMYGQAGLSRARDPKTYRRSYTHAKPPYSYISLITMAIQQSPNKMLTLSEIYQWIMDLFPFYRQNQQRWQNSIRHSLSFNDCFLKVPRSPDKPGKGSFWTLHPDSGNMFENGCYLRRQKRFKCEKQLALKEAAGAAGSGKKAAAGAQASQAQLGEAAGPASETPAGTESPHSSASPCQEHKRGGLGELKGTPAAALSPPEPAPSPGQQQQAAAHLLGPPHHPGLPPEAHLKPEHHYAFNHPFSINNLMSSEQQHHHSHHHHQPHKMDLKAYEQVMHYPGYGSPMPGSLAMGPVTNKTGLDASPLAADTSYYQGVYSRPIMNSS
Heat shock factor protein 1 (Homo sapiens), sequence (Q00613 whole entry, looked up): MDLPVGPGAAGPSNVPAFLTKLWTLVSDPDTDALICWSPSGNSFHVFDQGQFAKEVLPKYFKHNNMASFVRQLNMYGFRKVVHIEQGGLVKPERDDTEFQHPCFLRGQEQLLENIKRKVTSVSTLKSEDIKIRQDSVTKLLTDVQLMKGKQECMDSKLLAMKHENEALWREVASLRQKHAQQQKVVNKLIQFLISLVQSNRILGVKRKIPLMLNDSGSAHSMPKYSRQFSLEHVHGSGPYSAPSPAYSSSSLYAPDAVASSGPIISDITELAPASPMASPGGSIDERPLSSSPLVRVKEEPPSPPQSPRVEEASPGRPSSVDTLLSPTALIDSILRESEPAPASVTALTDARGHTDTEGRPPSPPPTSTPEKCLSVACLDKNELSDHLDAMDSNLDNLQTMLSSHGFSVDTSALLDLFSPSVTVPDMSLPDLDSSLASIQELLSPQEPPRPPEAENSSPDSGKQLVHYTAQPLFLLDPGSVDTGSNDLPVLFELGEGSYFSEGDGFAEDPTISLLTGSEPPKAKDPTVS
Hepatocyte nuclear factor 6 (Homo sapiens), sequence (Q9UBC0 whole entry, looked up, the tested form may be a part): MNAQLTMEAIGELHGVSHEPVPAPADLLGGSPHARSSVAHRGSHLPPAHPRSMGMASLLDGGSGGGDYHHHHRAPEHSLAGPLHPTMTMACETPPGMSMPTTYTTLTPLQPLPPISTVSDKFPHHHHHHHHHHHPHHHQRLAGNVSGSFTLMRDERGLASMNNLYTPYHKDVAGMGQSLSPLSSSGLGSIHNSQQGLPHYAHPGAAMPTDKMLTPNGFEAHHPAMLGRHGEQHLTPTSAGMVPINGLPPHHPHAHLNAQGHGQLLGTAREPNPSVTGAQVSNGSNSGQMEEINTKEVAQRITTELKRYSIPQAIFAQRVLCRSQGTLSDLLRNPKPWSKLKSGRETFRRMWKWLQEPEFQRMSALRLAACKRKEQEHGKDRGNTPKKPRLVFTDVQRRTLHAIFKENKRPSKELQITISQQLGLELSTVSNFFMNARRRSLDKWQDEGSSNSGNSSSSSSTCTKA
Bile acid receptor (Homo sapiens), sequence (Q96RI1 whole entry, looked up, the tested form may be a part): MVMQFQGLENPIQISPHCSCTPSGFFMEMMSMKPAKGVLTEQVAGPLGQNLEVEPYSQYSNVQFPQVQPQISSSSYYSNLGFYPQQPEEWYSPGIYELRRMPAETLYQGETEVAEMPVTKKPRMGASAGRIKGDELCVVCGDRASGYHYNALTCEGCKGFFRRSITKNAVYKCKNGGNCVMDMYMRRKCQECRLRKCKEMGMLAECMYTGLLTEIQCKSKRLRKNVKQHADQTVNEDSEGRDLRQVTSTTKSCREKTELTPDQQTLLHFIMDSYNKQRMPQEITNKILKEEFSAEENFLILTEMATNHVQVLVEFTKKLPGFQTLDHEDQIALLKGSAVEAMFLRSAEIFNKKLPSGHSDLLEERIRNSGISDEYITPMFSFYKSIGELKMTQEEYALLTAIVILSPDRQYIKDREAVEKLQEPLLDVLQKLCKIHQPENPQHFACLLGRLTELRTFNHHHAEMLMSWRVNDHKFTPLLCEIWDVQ

In the case of `CC(=O)C=CC1C(C)=CCC(C)C1(C)C` (stereo not drawn), the outcome in test [1], in [2], in test [3], in test [4], in test [5] and in test [6] was inactive. Also, the molecule was called inactive in test [7], in test [8], in [9], in [10], in test [11] and in [12]. The result in test [13], in test [14], in test [15], in [16] and in [17] was inactive.

Consider `CC1=NN(c2cc(S(=O)(=O)O)ccc2Cl)C(=O)C1N=Nc1ccccc1` (stereo not drawn), for which the outcome in test [1], in [2], in test [3], in test [4], in test [5] and in test [6] was inactive. For the same molecule, the result in test [7], in test [8], in test [9], in [18], in test [10] and in test [11] was inactive. Moreover, the call in test [12], in test [13], in test [14], in test [15], in [16] and in [17] was inactive.

`CC1(C)O[C@@H]2C[C@H]3[C@@H]4C[C@H](F)C5=CC(=O)C=C[C@]5(C)[C@@]4(F)[C@@H](O)C[C@]3(C)[C@]2(C(=O)CO)O1`: the outcome in [1], in [2], in test [3], in test [4], in test [6] and in test [7] was inactive. Moreover, the outcome in test [8], in test [9], in [11], in [12], in test [14] and in [15] was inactive. Besides, the call in [19] and in test [16] was inactive. Further, the AC50 in [5] is 4.27 µM (active); in test [10], 0.563 µM (active).

Take `CC(C)C1=CC2=CC[C@@H]3[C@](C)(CCC[C@@]3(C)C(=O)O)[C@H]2CC1`: the outcome in test [1], in [2], in test [4], in [5], in test [6] and in test [7] was inactive. The outcome in test [9], in [11], in test [12], in [13], in test [15] and in test [17] was inactive. Besides, the AC50 is 60.3 µM (active) in test [3]; 54.1 µM (active) in test [20]; 119 µM (active) in test [10]; 100 µM (active) in [14]; 145 µM (active) in test [19]; 106 µM (active) in test [16].

Turning to `O=C(c1ccccc1)c1ccc(O)c(O)c1O`, the outcome in [1], in [2], in [3], in test [4], in test [6] and in test [7] was inactive. Besides, the molecule was called inactive in [20], in test [9], in [10], in test [11], in test [12] and in test [15]. Besides, the outcome in test [19] and in test [16] was inactive. Further, the AC50 in test [5] is 27 µM (active); in [14] it was 61.2 µM (active).

As for `c1cc(N(CC2CO2)CC2CO2)ccc1OCC1CO1` (stereo not drawn), the outcome in test [1], in test [2], in test [4], in test [5], in [6] and in test [7] was inactive. Also, the molecule was called inactive in test [20], in test [18], in [12], in test [15] and in test [17]. For the same molecule, the AC50 is 38.7 µM (active) in test [3]; 140 µM (active) in test [9]; 74.4 µM (active) in test [11]; 39.6 µM (active) in [14]; 152 µM (active) in test [19]; 31.7 µM (active) in test [16].

As to `COC(=O)/C=C\C(=O)O`, the result in [1], in [2], in test [3], in test [4], in test [5] and in [6] was inactive. Also, the molecule was called inactive in test [7], in [8], in test [20], in test [10], in test [11] and in test [13]. The call in test [14], in test [15], in test [16] and in test [17] was inactive.

One may read the AC50 as the concentration giving half of the maximal activity seen.
